Marburg entry inh: blocks Marburg virus binding to or entry into cells; Marburg virus pseudotyped entry inhibition, cell reporter; Potency, µM (top dose mostly 37.8 µM), inactives show top-dose activity change, negative = inhibition, hits mostly inhibitors; 300,000 tested, 1.8% active; AID 540276; calls by dose curve; tested in HEK293 cells; further: potency means the concentration at half of the fitted maximal effect; on the % scale 0 is the no-effect control and ±100 the full control effect
Lassa entry inh: inhibitors of Lassa virus binding or cell entry; Potency, µM (series often up to 37.9 µM), for inactives: at the highest dose activity change, negative = inhibition, actives largely listed as inhibitors; AID 540256; Lassa virus pseudotype entry inhibition, cell reporter; 300,000 tested, 1.2% active; calls by dose curve; tested in HEK293 cells; further: potency means the concentration at half of the fitted maximal effect; on the % scale 0 is the no-effect control and ±100 the full control effect; nearly all actives have a fitted effect of over 50% in size
Shiga toxin inh: blocks Shiga toxin action in Vero cells. Vero cells, Shiga toxin protein synthesis inhibition reporter. inhibition, % at 38.7 µM. 290,000 tested, 9.2% active. AID 2315; in the data active means inhibition mostly above about 28%, no sharp cut-off; inactive means mostly below about 43%; further: 0% is about no effect
Pf growth 48h: P. falciparum growth inhibition at 48 hours (one generation) | Potency, µM (top dose mostly 28.7 µM), without a hit: at the highest dose activity change, negative = inhibition, most hits filed as inhibitors | P. falciparum luciferase growth in erythrocytes, 48 h | 310,000 tested, 5.9% active; further: potency means the concentration at half of the fitted maximal effect; on the % scale 0 is the no-effect control and ±100 the full control effect
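Here the parasites carry a stable luciferase gene and grow inside erythrocytes in Albumax-based RPMI medium with compound for one erythrocytic cycle. Activity is scored as loss of luminescent signal.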
Pf growth 96h: P. falciparum growth inhibition at 96 hours; AID 504834; P. falciparum luciferase reporter growth, 96 h; Potency, µM (doses to about 28.7 µM), inactives show at the highest dose activity change, negative = inhibition, most hits filed as inhibitors; 320,000 tested, 6.9% active; further: potency means the concentration at half of the fitted maximal effect; on the % scale 0 is the no-effect control and ±100 the full control effect
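Readout is luminescence from an integrated firefly luciferase in P. falciparum. Red cells, 2% hematocrit and 0.05% parasitemia final, were cultured with compound through two parasite generations (96 hours) at 37 C, 5% CO2.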
Cycloheximide cs: affects cycloheximide protein synthesis inhibition readout, counter-screen. cell reporter, cycloheximide protein synthesis inhibition counterscreen. max response, %. 300,000 tested, 12% active. AID 2314; in the data active means max response mostly above about 13%, no sharp cut-off; inactive means mostly below about 14%; further: read at 38.3 µM for the half of the compounds with a filed dose; 0% is about no effect
An asterisk follows results filed as active; ? = inconclusive; . = no result given; [ ] = remark or other dose. Most compounds without a hit are left out; they make up all but 19% or so of the library. Unless noted, the call rests on the fitted dose curve; in most records, active means well fitted inhibition curve with a large enough effect; inconclusive means small, poorly fitted or top-dose-only effect, or another doubt; inactive means no such curve, though single readings can be large or run the other way.

SMILES | Marburg entry inh | Lassa entry inh | Shiga toxin inh | Pf growth 48h | Pf growth 96h | Cycloheximide cs
CCCCn1c(NC(C)CC)nc2c1c(=O)[nH]c(=O)n2C (configuration not stated) | -1% | -8% | -11 | ? | 4.7µM* | -1
O=C(CN1CCN(Cc2ccccc2Cl)C1=O)NCC1CCCO1 (configuration not stated) | . | . | 2 | . | -16% | -3
Cc1c(C(=O)N2CCCCC2)oc2ccccc12 | 13% | 20% | . | . | . | .
COc1ccc(/C=C2\SC(=O)N(CCC(=O)Nc3ccccc3)C2=O)cc1OC | 40% | -2% | -2 | 0% | -19% | -2
COC(=O)c1sc(N/N=C/c2ccc(C(C)C)cc2)nc1C | ? | ? | 53* | 9.3µM* | ? | 12
Cn1c(SCc2cc(=O)[nH]c(C(C)(C)C)n2)nnc1C(F)(F)F | . | . | -10 | 0% | -2% | -1
O=C(Nc1nccs1)[C@@H]1CCCN1S(=O)(=O)c1ccc(Cl)cc1 | 10% | 3% | . | . | . | .
Cc1cccn2c(=O)c3cc(S(=O)(=O)c4ccccc4)c(=N)n(Cc4cccnc4)c3nc12 | -5%[46.1 µM] | 17% | -4 | ? | 42% | 1
O=C(NCc1ccccn1)C1CCC(=O)N1C1CCCCC1 (configuration not stated) | 3% | . | -2 | . | 1.9µM* | -6
CCn1c(SCC(=O)c2cc(C)ccc2C)nc2cc(S(=O)(=O)N3CCOCC3)ccc21 | ? | -15% | 2 | ? | 7.4µM* | 1
CC1=CC(C)CC(C)OC(=O)CC(c2ccc(O)cc2)NC(=O)C(Cc2c(Br)[nH]c3ccccc23)N(C)C(=O)C(C)NC(=O)C(C)C1 (configuration not stated) | 0.32µM* | 0.4µM* | . | . | . | .
O=C(Nc1ccc(S(=O)(=O)N2CCCCCC2)cc1)c1[nH]ncc1[N+](=O)[O-] | . | . | 56* | ? | ? | 28*
CN(C)CCCN(C(=O)c1ccc(S(=O)(=O)N2CCc3ccccc3C2)cc1)c1nc2ccc(F)cc2s1 | ? | ? | -16 | 13µM* | ? | -7
COc1ccc(Cl)cc1NC(=O)c1ccoc1C | 1% | 18% | -2 | 4% | . | -3
COc1ccc(C)cc1NC(C)C(=O)NC(=O)NC1CCCCC1 (configuration not stated) | 5% | -3% | . | 13µM* | ? | .
CCc1ccc(NC(=O)Cn2c(C(=O)OC)cc3oc(C)cc32)cc1 | -20%[46.1 µM] | . | . | . | . | .
COc1ccc(CC(NC(C)=O)C(=O)NC2CCN(S(=O)(=O)c3ccc(NC(C)=O)cc3)CC2)cc1OC (configuration not stated) | 4% | 12% | -8 | 0% | 13µM* | 1
CC1(C)C2CCC1(CS(=O)(=O)Nc1cccc(S(N)(=O)=O)c1)C(=O)C2 (configuration not stated) | . | . | -4 | 33% | 55% | -1
Cc1ccc(OCc2nc(-c3ccccc3)no2)c(C)c1 | ? | ? | 98* | 213% | 62% | 36*
CC(=O)Nc1ccc(NC(=O)CN(c2ccc(F)cc2)S(=O)(=O)c2ccc3c(c2)OCCO3)cc1 | -7% | -21% | -5 | . | 8.3µM* | -2
COCCNC(=O)COc1ccc(C)cc1C | ? | -1% | 37 | . | 45% | 12
O=S1(=O)C=C(Sc2nnc(-c3ccccc3)o2)c2ccccc21 | 5.8µM* | 21µM* | 4 | 3.7µM* | 2% | -5
COc1ccccc1NC(C)=[N+](C)CCNS(=O)(=O)c1ccc(Cl)cc1 | . | . | 25 | -4% | -11% | 1
Cn1ccc2cc(S(=O)(=O)N3CCCN(C(=O)Nc4ccc(Br)cc4)CC3)ccc21 | . | -2%[46.1 µM] | . | . | . | .
CCCCN=c1sc(C(=O)OC)cc(=O)n1CCCC | -19% | 17% | -22 | 4% | ? | 2
SMILES | Marburg entry inh | Lassa entry inh | Shiga toxin inh | Pf growth 48h | Pf growth 96h | Cycloheximide cs
Cc1ccc(S(=O)(=O)N2CCC(C(=O)N[C@H](C(=O)NCC3CCCO3)C(C)C)CC2)cc1 (some centres not stated) | 3% | -8% | 13 | -13% | 1% | -1
O=C(Cc1ccccc1)NNC1CC(=O)N(c2ccc(Oc3ccccc3)cc2)C1=O (configuration not stated) | 3%[46.1 µM] | 8%[46.1 µM] | 10 | -3% | 12% | 6
COc1ccc2nc(NS(=O)(=O)c3ccc(NC(C)=O)cc3)sc2c1 | 9% | 2% | -16 | 6% | 127% | -4
COc1ccc(C(CNC(=O)CN2C(=O)NC3(CCCC3)C2=O)N(C)C)cc1 (configuration not stated) | -3%[46.1 µM] | ? | -21 | 11% | 17% | 25*
COc1cccc(C(c2nnnn2CS(=O)(=O)c2ccc(C)cc2)N2CCN(C)CC2)c1OC (configuration not stated) | -7% | -4% | -10 | ? | 34% | -9
C1CCN(Cc2nnnn2CC2CCCO2)CC1 (configuration not stated) | 0% | -9%[46.1 µM] | -18 | 12% | 82% | -1
COc1cc(-c2nc(Cc3ccccc3Cl)no2)cc(OC)c1OC | ? | -29% | -3 | -6% | ? | -5
CN(C)c1ccc(/C=N/NC(=O)CNC(=O)/C=C/c2ccccc2)cc1 | 3% | -18% | 30* | 115% | 6% | 30*
O=C(N/N=C/c1ccc[nH]1)c1sc2ccccc2c1Cl | ? | -31% | 146* | ? | 6.6µM* | 47*
Cc1ccc(C(=O)CSc2nc(C(C)C)nc3ccccc23)cc1 | -7%[46.1 µM] | 39%[46.1 µM] | 11 | 0% | 9% | 0
Cc1sc2ncn(CC(=O)NCC3COc4ccccc4O3)c(=O)c2c1S(=O)(=O)N1CCOCC1 (configuration not stated) | ? | -27% | 26 | -10% | -19% | 8
N#C/C(=C1\CCCN1)c1ccc2ccccc2n1 | 13% | -3% | 18 | 13% | -13% | 29
O=C(NCC1COc2ccccc2O1)c1ccco1 (configuration not stated) | 2% | 0% | -4 | 3% | ? | 1
COC(=O)[C@@]1(Cc2ccc(OC)cc2)[C@H]2c3cc(C(=O)N4CCCC4)n(CCSCCO)c3C[C@H]2CN1C(=O)c1ccccc1 | -3% | -4% | -7 | 1µM* | 1.7µM* | -3
O=C(Cn1cc2c(n1)CCCCC2)NC1CCN(Cc2ccccc2)CC1 | 3% | . | 3 | . | 12µM* | -7
O=P(Nc1ccccc1)(Oc1ccccc1)Oc1ccccc1 | . | . | 8 | 12% | 30% | 1
C#CCOCCOCCOCCNc1nc(N2CCN(C(=O)CCCCCCCCCCNC(=O)[C@H](CCCCN)n3cc(CCO)nn3)CC2)nc(N2CCN(C(=O)CCCCCCCCCCNC(=O)[C@H](CCCN=C(N)N)n3cc(C[C@@H](C)CC)nn3)CC2)n1 | . | . | . | 12µM* | 4.7µM* | .
Cc1cc(=O)[nH]c(N2CCCNCC2)n1 | 0%[46.1 µM] | ? | -11 | 12µM* | -32% | -1
COCCn1nnnc1C(C(C)C)N(Cc1cccnc1)Cc1ccccc1Cl (configuration not stated) | -14% | -14% | -2 | 10µM* | 0% | -1
CCn1c(SCC(=O)Nc2ccc3c(c2)OCCO3)nnc1-c1ccccn1 | 20% | 1% | 84 | 0% | 2.1µM* | 2
Cc1cccc(CN2CCN(C(=O)CCl)CC2)c1 | ? | ? | -13 | 1.2µM* | 0.074µM* | 5
CCCSc1cc(N2CCOCC2)nc(-c2ccccc2Cl)n1 | -1% | -1% | -14 | . | 12µM* | 11
COc1ccc(-n2c(-c3ccco3)nc3ccccc3c2=O)cc1 | -20%[46.1 µM] | ? | 24 | ? | 19% | -4

Source: PubChem
